Among the data in PubChem BioAssay (EPA / NIEHS) are outcome and AC50 values, retold here.

Calls of active or inactive are those of the source. The calls were made as follows: active = hit-call score of the fitted dose curve at least 0.9, where 1 is the maximum; inactive = score below 0.9.

A short description of assay [1]: APR_HepG2_CellLoss_72hr: Apredica 72-hour HepG2 Assay for Cell Loss (AID 2282915). The conditions noted are these: high-content imaging. An outline of the steps: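 Cell number comes from Hoechst 33342-labelled nuclei, imaged at 20x after 3.7% formaldehyde fixation. Dosing was 0.39–200 uM, ten concentrations in duplicate, 0.5% DMSO final, for 72 h. Bidirectional fit relative to DMSO baseline.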

Assay [2] in a line: APR_HepG2_P-H2AX_72hr: Apredica 72-hour HepG2 Assay for H2AX Phosphorylation (AID 2282916).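 Also: phospho-histone H2A.x immunostain intensity per cell marking DNA damage.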 The conditions noted are these: imaging, actives raise or lower the signal. The essentials:
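Phospho-histone H2A.x immunofluorescence, multiplexed with Hoechst and c-Jun, quantified by high-content imaging. Compounds applied to HepG2 for 72 h across ten concentrations (0.39–200 uM, 0.5% DMSO), in duplicate; DMSO baseline.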

Assay [3] can be described thus: APR_HepG2_MitoticArrest_72hr: Apredica 72-hour HepG2 Assay for Mitotic Arrest (AID 2282918). The following applies: high-content imaging, actives raise or lower the signal. An outline of the steps:
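Mitotic arrest in HepG2 is scored from phospho-histone H3 staining after 72 hr dosing across 0.39–200 uM, with DMSO at 0.5% v/v. Nuclei are identified by Hoechst 33342 and fluorescence intensity is quantified per cell.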

A short description of assay [4]: APR_HepG2_MicrotubuleCSK_72hr: Apredica 72-hour HepG2 Assay for Microtubule CSK Stabilty (AID 2282919). The following applies: HepG2 microtubule cytoskeleton, high-content imaging, actives raise or lower the signal. The essentials: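 High-content imaging of alpha-tubulin staining in fixed HepG2 cells after 72 hr treatment with ten concentrations from 0.39 to 200 uM (0.5% DMSO). Fitting was bidirectional against DMSO; taxol served as positive control.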

The nature of assay [5]: APR_HepG2_P-H2AX_24hr: Apredica 24-hour HepG2 Assay for H2AX Phosphorylation (AID 2282920). The following applies: high-content imaging, actives raise or lower the signal. An outline of the steps: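 Signal comes from a FITC-labeled secondary detecting phospho-histone H2A.x in fixed HepG2 cells, quantified by automated imaging at 20x. Dosing ran 24 hr across 0.39–200 uM with 0.5% v/v DMSO.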

A short description of assay [6]: APR_HepG2_StressKinase_72hr: Apredica 72-hour HepG2 Assay for Stress Kinase (AID 2282921). The conditions noted are these: HepG2 stress kinase (phospho-c-Jun) imaging, actives raise or lower the signal. An outline of the steps: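 Stress kinase signal is phospho-c-Jun immunofluorescence (1:500 primary, Cy3 secondary) in fixed, permeabilized human HepG2 cells imaged at 20x. Exposure lasted 72 hr over ten concentrations from 0.39 to 200 uM, 0.5% DMSO, in duplicate. Bidirectional fit versus DMSO.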

A short description of assay [7]: APR_HepG2_StressKinase_24hr: Apredica 24-hour HepG2 Assay for Stress Kinase (AID 2282922). The following applies: HepG2 stress kinase (phospho-c-Jun) imaging, actives raise or lower the signal. An outline of the steps:
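High-content imaging of phospho-c-Jun immunofluorescence in fixed, permeabilized HepG2 cells after 24 h dosing. Ten concentrations, 0.39 to 200 uM, run in duplicate at 0.5% v/v DMSO; gain or loss of signal versus DMSO.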

The nature of assay [8]: APR_HepG2_p53Act_72hr: Apredica 72-hour HepG2 Assay for p53 Activation (AID 2282923).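 Also: average cellular p53 protein immunofluorescence intensity in HepG2 cells.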 The following applies: high-content imaging, actives raise or lower the signal. The essentials:
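After 72 h with compound (ten points, 0.39 to 200 uM, final DMSO 0.5% v/v), fixed HepG2 cells were labelled with sheep anti-p53 and Hoechst 33342 and imaged; gain or loss versus DMSO scored.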

Assay [9] can be described thus: APR_HepG2_MitoMass_72hr: Apredica 72-hour HepG2 Assay for Mitochondrial Mass (AID 2282924).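 Also: MitoTracker Red CMXRos stain intensity per cell imaged as mitochondrial mass.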 The conditions noted are these: high-content imaging, actives raise or lower the signal. An outline of the steps: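 Readout is imaged MitoTracker Red (250 nM, 30 min, pre-fixation) signal, fitted bidirectionally against DMSO baseline. Human HepG2 liver cells received compound 0.39–200 uM in duplicate for 72 hr, final DMSO 0.5%.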

Assay [10] is described as follows: APR_HepG2_NuclearSize_72hr: Apredica 72-hour HepG2 Assay for Nuclear Size (AID 2282925). The following applies: high-content imaging, actives raise or lower the signal. The essentials: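 Nuclear size was read by high-content imaging of Hoechst 33342 stain after formaldehyde fixation. Compounds ran 72 h on HepG2 at 0.39 to 200 uM, with final DMSO 0.5% v/v. Curves fitted both directions relative to DMSO control.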

Assay [11] can be described thus: ATG_CRE_CIS: Attagene CIS-FACTORIAL HepG2 Assay for human cAMP Responsive Element (CRE) binding protein 3 (AID 2282926). The following applies: HepG2 CRE cis-reporter, Attagene multiplexed mRNA; actives raise or lower the signal. An outline of the steps:
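Cells carrying cis-regulated reporter constructs respond through their own endogenous factors. After 24 h treatment, RNA is reverse-transcribed, amplified, labelled and sized by capillary electrophoresis; up- and down-regulation are both scored against vehicle.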

Assay [12] concerns the target CCAAT/enhancer-binding protein beta (Homo sapiens) (UniProt P17676). In words: ATG_C_EBP_CIS: Attagene CIS-FACTORIAL HepG2 Assay for human CCAAT/Enhancer Binding Protein (C/EBP) beta (AID 2282927). The conditions noted are these: HepG2 Attagene cis-factorial transcription factor reporter; actives raise or lower the signal. The essentials: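 Changes in reporter mRNA, rather than exogenous chimeric receptor activity, reflect native C/EBP signalling in transfected HepG2 cells dosed for 24 h; transcripts are detected by RT-PCR and capillary electrophoresis.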

The nature of assay [13]: ATG_CMV_CIS: Attagene CIS-FACTORIAL HepG2 Assay for human CMV (Internal Marker) (AID 2282928).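 Also: endpoint acts as a background internal control marker rather than a target.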 The following applies: HepG2 CMV promoter reporter, transcription factor profiling; actives raise or lower the signal. The essentials:
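Fluorescence intensity of RT-PCR-derived reporter fragments, resolved by capillary electrophoresis, gives the signal. HepG2 liver cells bearing transfected cis-element reporters were treated 24 h; activity in either direction was fit relative to DMSO-treated controls.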

The nature of assay [14]: ATG_DR4_LXR_CIS: Attagene CIS-FACTORIAL HepG2 Assay for human Liver X Receptor (LXR), DR4 submotif (AID 2282929). The conditions noted are these: HepG2 Attagene DR4 cis-reporter, mRNA transcription; actives raise or lower the signal. An outline of the steps: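 Cells were transfected with multiple reporter transcription units, exposed to chemicals for 24 hours, then lysed for RNA. Reporter mRNA induction was measured by RT-PCR with capillary electrophoresis detection and fitted in both directions relative to DMSO.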

For assay [15], the target named is Aryl hydrocarbon receptor (Homo sapiens) (UniProt P35869). Nature of the assay: ATG_Ahr_CIS: Attagene CIS-FACTORIAL HepG2 Assay for human Aryl Hydrocarbon Receptor (Ahr) (AID 2282930). The following applies: HepG2 AhR cis-factorial reporter transcription; actives raise or lower the signal. An outline of the steps:
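HepG2, transient MRTU (cis) transfection, 24 h exposure. RNA → cDNA → PCR → 6-FAM primer extension → HpaI 2 h 37 C → CE. Fit: bidirectional, DMSO baseline.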

Assay [16] is described as follows: ATG_AP_1_CIS: Attagene CIS-FACTORIAL HepG2 Assay for human Activator Protein 1 (AP-1) (AID 2282931). The conditions noted are these: HepG2 Attagene cis-factorial AP-1 reporter mRNA; actives raise or lower the signal. An outline of the steps: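 Endogenous transcription-factor activity in human HepG2 liver cells is read through a cis-promoter reporter transcript, sampled 24 h after dosing. Detection uses RT-PCR with capillary electrophoresis; values come from bidirectional fitting relative to DMSO.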

Assay [17] in a line: ATG_AP_2_CIS: Attagene CIS-FACTORIAL HepG2 Assay for human Activator Protein 2 (AP-2) (AID 2282932). The conditions noted are these: HepG2 AP-2 cis-reporter, Attagene transcription factor profiling; actives raise or lower the signal. An outline of the steps:
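Endogenous transcription factor activity is reported through transfected multiplex reporter constructs in HepG2, after 24 h of compound exposure. Transcripts were quantified by RT-PCR and capillary electrophoresis of fluorescent fragments. Bidirectional fit against DMSO.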

Assay [18] can be described thus: APR_HepG2_MitoMembPot_72hr: Apredica 72-hour HepG2 Assay for Mitochondrial Membrane Potential (AID 2282917). The conditions noted are these: imaging, actives raise or lower the signal. An outline of the steps:
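Membrane potential read by MitoTracker Red CMXRos (250 nM, 30 min, pre-fixation) fluorescence imaging of HepG2 after 72 hr exposure. Ten concentrations, 0.39–200 uM, duplicate wells, 0.5% DMSO; fitted in both directions against DMSO baseline.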

For assay [19], the target named is Retinoic acid receptor alpha (Homo sapiens) (UniProt P10276). In words: ATG_DR5_RAR_CIS: Attagene CIS-FACTORIAL HepG2 Assay for human Retinoic Acid Receptor Alpha (RARE), DR5 submotif (AID 2282934).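 As to AC50: reporter responds to endogenous RAR alpha beta and gamma in HepG2 not RARA alone.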 The following applies: HepG2 Attagene cis-factorial RARE DR5 reporter, mRNA; actives raise or lower the signal. The essentials: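 HepG2, transient cis-reporter transfection, 24 h exposure. mRNA readout: RT-PCR, FAM label, HpaI cut, capillary electrophoresis. DMSO baseline, gain/loss fitting.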
Retinoic acid receptor alpha (Homo sapiens), sequence (P10276 whole entry, looked up): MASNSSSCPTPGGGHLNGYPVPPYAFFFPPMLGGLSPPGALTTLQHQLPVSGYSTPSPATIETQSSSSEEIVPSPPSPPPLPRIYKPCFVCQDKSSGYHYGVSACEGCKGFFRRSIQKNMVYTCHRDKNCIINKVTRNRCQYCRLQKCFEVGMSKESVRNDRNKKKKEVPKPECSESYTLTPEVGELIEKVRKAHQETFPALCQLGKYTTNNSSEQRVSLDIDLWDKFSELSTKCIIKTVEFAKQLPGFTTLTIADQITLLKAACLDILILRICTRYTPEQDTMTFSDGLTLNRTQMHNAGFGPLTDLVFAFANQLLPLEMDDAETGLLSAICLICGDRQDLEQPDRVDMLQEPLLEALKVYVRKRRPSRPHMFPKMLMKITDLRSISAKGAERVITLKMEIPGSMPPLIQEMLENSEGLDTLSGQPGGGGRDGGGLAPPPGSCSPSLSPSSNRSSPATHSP

Assay [20] in a line: ATG_BRE_CIS: Attagene CIS-FACTORIAL HepG2 Assay for human Bone Morphogenetic Protein (BMP) Response Element (BRE) (AID 2282933). The following applies: HepG2 BMP response element reporter, Attagene transcription factor profiling; actives raise or lower the signal. The essentials:
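After a 24 h chemical treatment, transiently transfected HepG2 cells were lysed for RNA; reporter transcripts were quantified by fluorescent RT-PCR and capillary electrophoresis, normalised to DMSO.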

CCAAT/enhancer-binding protein beta (Homo sapiens), sequence (P17676 whole entry, looked up): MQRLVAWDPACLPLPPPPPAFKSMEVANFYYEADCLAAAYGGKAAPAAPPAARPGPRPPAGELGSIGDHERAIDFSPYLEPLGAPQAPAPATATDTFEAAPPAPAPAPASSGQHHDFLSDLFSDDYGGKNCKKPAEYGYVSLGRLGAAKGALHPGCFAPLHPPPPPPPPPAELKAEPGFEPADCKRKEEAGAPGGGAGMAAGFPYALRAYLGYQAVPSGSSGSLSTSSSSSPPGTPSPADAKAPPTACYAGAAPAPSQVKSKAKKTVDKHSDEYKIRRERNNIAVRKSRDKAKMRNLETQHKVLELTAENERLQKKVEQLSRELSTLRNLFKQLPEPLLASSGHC
Aryl hydrocarbon receptor (Homo sapiens), sequence (P35869 whole entry, looked up): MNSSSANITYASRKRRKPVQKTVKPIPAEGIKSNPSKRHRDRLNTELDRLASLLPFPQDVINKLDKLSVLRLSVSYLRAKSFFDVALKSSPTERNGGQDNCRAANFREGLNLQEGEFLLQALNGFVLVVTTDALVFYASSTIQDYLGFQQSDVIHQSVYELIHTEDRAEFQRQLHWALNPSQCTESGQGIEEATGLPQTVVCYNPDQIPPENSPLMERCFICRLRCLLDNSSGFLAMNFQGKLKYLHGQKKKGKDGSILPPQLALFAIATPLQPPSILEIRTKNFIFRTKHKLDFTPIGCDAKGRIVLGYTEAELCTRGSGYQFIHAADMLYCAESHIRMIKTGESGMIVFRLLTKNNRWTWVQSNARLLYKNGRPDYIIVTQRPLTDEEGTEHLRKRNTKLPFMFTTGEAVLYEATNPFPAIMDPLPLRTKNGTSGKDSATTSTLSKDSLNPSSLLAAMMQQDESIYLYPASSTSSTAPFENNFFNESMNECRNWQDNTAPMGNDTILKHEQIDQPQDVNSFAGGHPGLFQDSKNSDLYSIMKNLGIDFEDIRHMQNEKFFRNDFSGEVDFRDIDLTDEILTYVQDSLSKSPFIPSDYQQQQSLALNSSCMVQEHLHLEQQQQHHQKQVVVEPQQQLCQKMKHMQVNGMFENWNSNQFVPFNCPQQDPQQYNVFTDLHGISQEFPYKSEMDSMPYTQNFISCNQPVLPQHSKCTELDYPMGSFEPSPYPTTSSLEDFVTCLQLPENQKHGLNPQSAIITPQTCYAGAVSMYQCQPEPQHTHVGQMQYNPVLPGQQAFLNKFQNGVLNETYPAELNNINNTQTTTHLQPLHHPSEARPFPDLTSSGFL

As for `CC(=O)c1ccccc1`, the compound was classed as inactive in [1], in assay [2], in assay [3], in [4], in assay [5] and in [6]. The outcome in assay [7], in assay [8], in assay [9], in assay [10], in [11] and in assay [12] was inactive. In addition, the compound was classed as inactive in assay [13], in assay [14], in assay [15], in assay [16] and in [17].
Turning to `O=S(=O)(O)c1ccc(N=Nc2c(O)ccc3cc(S(=O)(=O)O)ccc23)cc1`, the outcome in assay [1], in assay [2], in [18], in [3], in assay [4] and in assay [5] was inactive. In addition, the result in assay [6], in [7], in [9], in assay [10], in [11] and in assay [12] was inactive. Besides, the compound was classed as inactive in [14], in assay [15], in assay [16], in assay [17] and in assay [19].
Regarding `OC(CCl)CCl`, the result in assay [1], in assay [2], in [3], in [4], in assay [5] and in assay [6] was inactive. The result in assay [7], in [8], in assay [9], in assay [10], in assay [11] and in assay [12] was inactive. Moreover, the outcome in [13], in [14], in [15], in assay [16] and in [17] was inactive.
With `CC(C)C(=O)Nc1ccc([N+](=O)[O-])c(C(F)(F)F)c1`, the AC50 (usually the concentration giving half of the maximal activity seen) in assay [1] was 58.8 µM (active); in assay [2], 70.8 µM (active); in assay [3] it was 61 µM (active); in [4] it was 67.8 µM (active); in assay [5], 91 µM (active); in [9] it was 74.9 µM (active). In addition, the AC50 in assay [10] is 111 µM (active); in assay [15], 135 µM (active); in assay [16], 23.5 µM (active); in assay [20], 65.1 µM (active). Also, the compound was called inactive in [18], in assay [6], in [7], in [11], in assay [12] and in assay [13]. Besides, the compound was classed as inactive in [14], in assay [17] and in assay [19].
Turning to `CCCCCCCC/C=C\CCCCCCCC(=O)OC[C@@H](O)[C@H]1OC[C@H](O)[C@H]1O`, the call in assay [1], in [2], in [18], in assay [3], in assay [4] and in assay [5] was inactive. Moreover, the call in [6], in assay [7], in [8], in [9], in assay [10] and in assay [11] was inactive. Further, the outcome in assay [12], in [13], in assay [14], in [16], in assay [17] and in [19] was inactive.
As to `CCN(CC)C(=S)SSC(=S)N(CC)CC`, the concentration at half-maximal activity (AC50) was 22.9 µM (active) in assay [1]; 27.1 µM (active) in [2]; 37.4 µM (active) in assay [18]; 23.5 µM (active) in [3]; 60.7 µM (active) in assay [4]; 7.04 µM (active) in assay [5]. The AC50 in assay [6] is 31 µM (active); in assay [7], 87.4 µM (active); in assay [8] it was 12 µM (active); in assay [9], 14.4 µM (active); in [11], 76 µM (active); in assay [16], 25.8 µM (active). In addition, in assay [20], the AC50 is 142 µM (active). For the same compound, the compound was classed as inactive in assay [10], in assay [12], in assay [15] and in [17].
As to `Cc1nccn1-c1ccc(Sc2cccc(C3(C(N)=O)CCOCC3)c2)cc1`, the half-maximal activity concentration (AC50) in assay [1] is 17.4 µM (active); in assay [2], 40.9 µM (active); in [5], 73.4 µM (active); in [6], 64 µM (active); in assay [11] it was 1.67 µM (active); in assay [12] it was 1.94 µM (active). Besides, the AC50 in [13] is 0.93 µM (active); in assay [17], 8.08 µM (active); in assay [19] it was 1.83 µM (active). Besides, the compound was classed as inactive in assay [18], in assay [3], in [4], in assay [7], in assay [9] and in assay [10]. The outcome in assay [14], in assay [15], in assay [16] and in assay [20] was inactive.
